Reference: PubChem BioAssay (NCI)
Compounds without any hit were thinned out: in the full panel of roughly 83,000, 20% have a hit.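 How to read the values: 0–100, growth inhibition (40 = 60% inhibited); 0, no net growth; -100 to 0, cell death (-40 = 40% of starting cells died; -100 = all dead).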 The source made the active and inactive calls.

test system: SNB-75 CNS; assay: NCI-60 one-dose screen, 48 h (100 = growth as untreated, 0 = no growth, -100 = all killed); details: 10 µM unless noted
Procedure: Growth inhibition of the SNB-75 human tumor cell line is measured as a screen for anti-cancer activity. Cells are grown in 96 well plates and exposed to the test compound for 48 hours. Compounds are tested at a single concentration, which is 10^-5 M for most compounds. The reported endpoint is percent growth (GI% or GIPRCNT), where numbers from 0 - 100% represent growth inhibition, and numbers from -100% - 0 represent cell death. For example, a value of 40 represents 60% growth inhibition. A value of 0 means no net growth occurred over the course of the experiment. A value of -40 indicates 40% of cells at the beginning of the experiment died by the end of the experiment. A value of -100 means all cells are dead at the end of the experiment.
NCI-60 Human Tumor Cell Lines Screen was performed using the standard one-dose NCI protocol, which is described in more detail at https://dtp.cancer.gov/discovery_development/nci-60/default.htm.
Compounds with GIPRCNT values below 10 were considered active. Activity score was based on GIPRCNT using the following formula: […]
Score is 0 for GIPRCNT values of 100 or above, 50 for GIPRCNT values of 0, and 100 for GIPRCNT values of -100.

Structure (SMILES)	growth
COc1ccc(-c2cc(=O)[nH]c3c(OC)c4ccccc4c(OC)c23)cc1	13.3% (inactive)
Cc1ccn2c(-c3csc(Nc4cccc(O)c4)n3)c(C)nc2c1	-2.73% (active)
c1ccc2c(Nc3cccc4ccccc34)cccc2c1	20.8% (inactive)
O=c1ccc2cc3ccccc3cc2[nH]1	82.2% (inactive)
CNCCCn1c2c(c3ccc([N+](=O)[O-])cc3c1=O)C(=O)c1cc(OC)cnc1-2	-26.5% (active)
COc1cc2nc3cc([N+](=O)[O-])ccc3c(NCCCNCC(C)(C)O)c2cc1OC	-96% (active)
O=C(CO[N+](=O)[O-])Nc1ccc(C(=O)/C=C/c2ccc(Cl)cc2)cc1	69.7% (inactive)
CS(=O)(CCCCN=C=S)=NC(=O)c1c(F)c(F)c(F)c(F)c1F (stereo not given)	97.4% (inactive)
CC1CN(C(C)C)C(=S)N(c2ccccc2)C1=O (stereo not given)	119% (inactive)
C=C1CCC2C3(C)COC(c4cccc(Cl)c4)OC3CCC2(C)C1/C=C/C1=CCOC1=O (stereo not given)	86.5% (inactive)
CCOC(=O)N1CCN(c2nc(Nc3cc(C)[nH]n3)c3ccccc3n2)CC1	-21.2% (active)
C=C(CN1CCN(c2cccc(C(F)(F)F)n2)CC1)c1ccc(C(=O)Nc2ccccc2N)cc1	7.18% (active)
COCCOc1ccc(-c2nc3ccc(-c4nc5ccc(N6CCN(C)CC6)cc5[nH]4)cc3[nH]2)cc1	-21.2% (active)
CNc1cc2nc3cc(NC)c(C)cc3cc2cc1C	16.5% (inactive)
COc1ccc(/C=N\NC(=O)c2ccncc2)cc1O	74.8% (inactive)
CCCN(CCC)CN(CCC)CCC	96% (inactive)
COc1cccc(/C=C2/C(=O)N(Cc3ccco3)SC2=S)c1OC	71.8% (inactive)
c1ccc2sc(SCCCn3ccnc3)nc2c1	117% (inactive)
Cc1ccc(N)cc1F	101% (inactive)
O=C(Cc1ccccc1)c1ccc(Cl)cc1	95.9% (inactive)

Structure (SMILES)	growth
C=CC[N+]1(CCO)CCN=C1CCCCCCCCCCCCC (stereo not given)	-78.3% (active)
Oc1ccc2c(=S)cc(-c3ccc(Br)cc3)oc2c1O	71.4% (inactive)
O=C(CN1CCN(c2cc3c(cc2F)c(=O)c(C(=O)O)cn3C2CC2)CC1)Nc1nc(-c2ccc(Cl)cc2)cs1	32.6% (inactive)
CCC(c1ccc(O)cc1)C(CC)c1ccc(O)c(F)c1 (stereo not given)	78.7% (inactive)
CC(=O)C1=C(O)C=C2Oc3c(C(=O)/C=C/c4cc(Cl)cc(Cl)c4)c(O)c(C)c(O)c3[C@]2(C)C1=O	-39.9% (active)
Cn1c(=O)c2c(ncn2CC[N+](C)(C)C)n(C)c1=O	90.9% (inactive)
CSc1nc(NCCCNc2ccnc3cc(Cl)ccc23)cc(-c2ccccc2)n1	56.9% (inactive)
O=C(O)c1cccnc1Br	86.2% (inactive)
Clc1nc(Cl)c2c3c(sc2n1)CCCC3	89% (inactive)
Clc1cccc(Nc2nc(Nc3cnc4ccccc4c3)c3[nH]cnc3n2)c1	52.4% (inactive)
Cc1ccc2c(c1)C(=O)/C(=C/c1ccc(OCC(=O)c3ccccc3)cc1)O2	109% (inactive)
CC1=C(NCCN2CCCC2)C(=O)c2c(OCc3ccc(F)c(Cl)c3)cccc2C1=O	69.9% (inactive)
O=C(/C=C/c1cccc(Br)c1)c1ccccc1	88.4% (inactive)
COc1ccc(OCC(=O)Nc2ccc(-c3nc4ccccc4s3)cc2C)cc1	83.4% (inactive)
NS(=O)(=O)c1ccc(Nc2nc3n[nH]c(Nc4ccccc4)c3c(=O)[nH]2)cc1	70.8% (inactive)
c1ccc(CSc2ncnc3nc[nH]c23)nc1	97.2% (inactive)
CCCCNC(=O)NS(=O)(=O)c1ccc(N2N=C(c3cc(C)ccc3C)CC2c2cc(OC)c(OC)c(OC)c2)cc1 (stereo not given)	51.1% (inactive)
O=C1c2cc3c(cc2-c2c1c1cc(Cl)c(Cl)cc1c(=O)n2C[C@H](O)CO)OCO3	-31.4% (active)
NC(=S)N/N=C/c1ccc(OCc2ccccc2)cc1	67.8% (inactive)
CCN(CC)CCCNc1cccc2c(SCc3ccccc3)ccnc12	87.1% (inactive)
